Screening results: PubChem BioAssay, National Center for Advancing Translational Sciences (NCATS)
Abeta yeast res – A-beta toxicity reversal in yeast | yeast expressing A-beta42, growth rescue, OD600, 48 h; response scale: 0% DMSO, 100% iron-clioquinol control | Potency, µM (top dose mostly 46.1 µM), usual class: activators | 0.063% of 410,000 active; note: nearly all actives have a fitted effect of over 55% in size
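Growth rescue measured by 600 nm absorbance after 48 h yeast culture at 30 C with compound. Values normalized between DMSO and an equimolar ferric chloride plus clioquinol control.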
aSyn rescue – alpha-synuclein toxicity inhibition in yeast; Yeast expressing alpha-synuclein, growth rescue, BacTiter-Glo, 24 h; Potency, µM (series often up to 46.1 µM), for inactives: top-dose growth rescue (activation), hits mostly activators; 0.14% of 370,000 active; AID 652106; note: % of control where 0% means no effect; nearly all actives have a fitted effect of over 65% in size
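Readout is rescue of growth in alpha-synuclein-expressing yeast, so inhibitors of toxicity appear as activators. Growth after 24 hr at 30 deg C in galactose medium is quantified by luminescence.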
FUS yeast rescue – suppressors of FUS proteinopathy in yeast; S. cerevisiae FUS-expressing, growth rescue, OD600, 24 h; Potency, µM (doses to about 76.6 µM), most hits filed as activators; 0.24% of 390,000 active; AID 1347120;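 note: plate controls were DMSO vehicle for no effect and reference control for full effect; nearly all actives have a fitted effect of over 55% in size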
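Galactose (2%) drives FUS expression in yeast precultured in raffinose; seeding density OD 0.005. Test compounds incubated 24hr at 30C and 99% humidity before absorbance at 600 nm was measured.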
TDP-43 yeast inh – TDP-43 toxicity inhibition in yeast. TDP-43 expressing yeast growth rescue, BacTiter-Glo, 24 h. Potency, µM (doses to about 46.1 µM), for inactives: at the top dose growth rescue (activation), usual class: activators. AID 652104. 1.8% of 410,000 active; note: % of control where 0% means no effect; nearly all actives have a fitted effect of over 50% in size
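Growth rescue of TDP-43-toxic yeast measured as ATP luminescence (BacTiter-Glo). Cells grown to mid-log in raffinose, induced in galactose at OD600=0.02, exposed to compound 24 hr at 30 deg C.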
The depositor's hits bear a star; i = inactive; u = inconclusive; x = no result shown. Rows were chosen to be rich in hits. Some 2.1% of all compounds tested hit in one or more screens of this group. Calls come from the whole dose curve; as a rule, active = well fitted curve in the direction sought with a large enough effect; inconclusive = small, poorly fitted or top-dose-only effect, or another doubt; inactive = no such curve, though single readings can be large; an effect the other way counts as inactive or inconclusive. Potency is the fitted concentration of half-maximal effect.

SMILES	Abeta yeast res	aSyn rescue	FUS yeast rescue	TDP-43 yeast inh
COc1cc2c(O)c3c(c(-c4ccc5c(c4)OCO5)c2cc1OC)C(=O)OC3	i	-10%	8.9µM*	-17%
COc1ccc(OC(=O)c2c(C)nn(-c3ccccc3)c2C)cc1	i	-20%	i	22µM*
CCOC(=O)CC[C@@]1(C(=O)OCC)C[C@@H](CC(=O)NCCc2ccccc2OC)C(=O)N2CCCC=C21	x	x	i	x
Cc1cc(C)n2nc(-c3cnn(C)c3C(F)(F)F)cc2n1	i	3%	i	13µM*
CC(C)C[C@H]1COCCS(=O)(=O)N1Cc1cccc(Cl)c1	i	1%	i	u
COc1ccccc1CC(=O)O/N=C(\N)c1ccccn1	i	10%	i	u
Cc1ccc2ccc(C(Nc3ccccn3)c3ccccc3)c(O)c2n1 (stereo unspecified)	i	16%	i	u
COc1ccccc1C(C[N+](=O)[O-])c1c[nH]c2ccccc12 (stereo unspecified)	i	u	i	20µM*
COC(=O)c1cc2oc3ccccc3c2n1Cc1ccccn1	i	-20%	i	13µM*
CC1(Cc2ccc(Cl)cc2)C(=O)Nc2ccc(-c3ccc(F)c(Cl)c3)cc21 (stereo unspecified)	i	0%	i	21%
O=C(CSc1nnnn1-c1ccccc1)NC1CCCc2ccccc21 (stereo unspecified)	u	6%	i	11µM*
O=C(c1ccc(-c2ccc(Cl)cc2Cl)o1)N1CCOCC1	i	5%	i	18µM*
COc1cc(OC)c(NC(=O)C(C)n2nc(-c3ccc(C)c(C)c3)ccc2=O)cc1Cl (stereo unspecified)	i	x	u	13µM*
O=C(COC(=O)/C=C/c1ccccc1)Nc1cccnc1Cl	i	-9%	i	-18%
Cn1c(=O)[nH]c2c(Br)nccc21	x	x	i	x
Fc1cccc(Cl)c1CSc1nnc(CNc2ccccc2)o1	i	u	i	18µM*
C=CCn1c(C)cc(C(=O)CSc2nc3ccccc3[nH]2)c1C	i	19%	i	16%
CC(C)(C)NC(=O)C(c1ccnc2ccccc12)n1c(=O)c(-c2cc3ccccc3[nH]2)nc2ccccc21 (stereo unspecified)	i	u	u	14%
Cc1ccc(Cl)cc1-n1ncc2c(NC3CCCCCC3)ncnc21	i	x	i	14µM*
O=C(N[C@H](Cc1ccc(Cl)cc1)C(=O)O)OCC1c2ccccc2-c2ccccc21	i	1%	i	-14%
Cc1cc(C)nc(/N=c2/ssnc2Cl)c1	i	-65%	x	2.8µM*
COc1ccc(C)c(NC(=O)[C@@H]2CCCN2S(=O)(=O)c2cccc3cccnc23)c1	x	x	i	x
C#CCOCCOCCOCCNc1nc(N2CCN(C(=O)CCCCCCCCCCNC(=O)[C@H](CCCCN)n3cc(C[C@@H](C)CC)nn3)CC2)nc(N2CCN(C(=O)CCCCCCCCCCNC(=O)[C@@H]([C@H](C)O)n3cc(C)nn3)CC2)n1	i	-60%	u	32%
CC1C(=O)N(Cc2cn(CCC3OCCO3)nn2)CCS(=O)(=O)N1Cc1ccc(-c2ccc(Cl)c(Cl)c2)cc1 (stereo unspecified)	i	26%	u	16µM*
Cc1ccc(C(=O)N/C(=C/c2cn(-c3ccccc3)nc2-c2ccccc2)C(=O)O)cc1	i	-1%	i	10%
SMILES	Abeta yeast res	aSyn rescue	FUS yeast rescue	TDP-43 yeast inh
Cc1ccc(C)c(N2CCN(C(=O)c3cccc(-n4c(C)nc5cccnc54)c3)CC2)c1	i	x	u	20%
CCCOc1ccccc1C(=O)N1CCC(c2nc3ccccc3s2)CC1	i	x	i	u
Cc1cccc(-c2cc(NC(=O)c3ccccc3C)n(-c3ccccc3)n2)c1	i	x	i	20µM*
N/C(=N\OC(=O)c1ccc2c(c1)OCO2)c1ccc(Cl)cc1	i	-41%	i	3.2µM*
O=C(O/N=C(\c1ccccc1)c1ccccn1)c1ccc(Cl)c(Cl)c1	u	-8%	i	30%
CCOc1ccc(S(=O)(=O)c2cn(Cc3ccc(C)cc3)c3ccc(OC)cc3c2=O)cc1	i	x	16µM*	21%
CCN(CC)C(=O)CC[C@@H]1CC[C@]2(CCCN(C(=O)C3CCCCC3)C2)O1	x	x	i	x
O=C(Nc1nccs1)C1CCN(S(=O)(=O)c2ccc(F)cc2)CC1	i	4%	i	-6%
COc1ccccc1C(=O)Nc1nsc(-c2ccccc2)n1	i	-6%	i	13µM*
COc1cccc(N2CCN(CC(=O)NCc3cccc(OC)c3OC)CC2)c1	x	x	i	x
CCOC(=O)c1nnn(-c2nonc2N)c1CSc1ccc(C)cc1	i	15%	i	22µM*
Cc1ccc(-c2cc(C(=O)N3CCN(c4ccc(O)cc4)CC3)c3ccccc3n2)cc1	i	6%	u	16µM*
Cn1c2ccccc2c2cc(C(=O)N3CCOCC3)sc21	i	3%	i	14µM*
CCOC(=O)Cn1c(=NC(=O)CSC(C)=O)sc2cc(F)ccc21	6.3µM*	-1%	i	u
C#CCSc1nccc(-c2nn(-c3ccc(C)cc3)ccc2=O)n1	i	5%	35µM*	-15%
CC(=O)Nc1ccccc1	i	-2%	i	20%
COc1cccc(C2CC(=O)Nc3c2ccc(C)c3C)c1OC (stereo unspecified)	i	x	i	18µM*
CC(C)OC1=CC(=O)OC(c2cccc(Cl)c2)C1 (stereo unspecified)	i	12%	i	22µM*
N#Cc1cccc(C(=O)C(=O)N2CCC(c3ccccc3)CC2)c1	i	3%	i	10%
O=[N+]([O-])c1nn(-c2ccccc2)n(O)c1=NCCc1ccccc1	i	2%	x	7.1µM*
CC1(C(=O)NS(=O)(=O)c2cccc(C#N)c2)CCN1C(=O)C1(c2ccc(Cl)cc2)CCC1 (stereo unspecified)	i	28µM*	i	8%
CC(=O)c1cc(-c2cc(C(F)(F)F)cc(C(F)(F)F)c2)c(=O)n2c1CCC2	x	x	i	x
COc1ccc2c(C)cc(SCn3nnc4ccccc4c3=O)nc2c1	i	3.5µM*	i	7%
COc1cccc(CNC(=O)CCCN2C(=O)COc3ccc(C)cc32)c1OC	x	x	i	x
COc1cc(/C=C(\C#N)C(N)=O)ccc1OS(=O)(=O)c1ccc(C)cc1	i	-6%	i	18µM*
SMILES	Abeta yeast res	aSyn rescue	FUS yeast rescue	TDP-43 yeast inh
COc1ccc(NC(=O)c2cccc(Oc3ccccc3)c2)cn1	i	10%	i	11µM*
CCC(C)Sc1ccc([C@@H]2[C@@H]3C(=O)N(CC)C(=O)[C@@H]3[C@]3(C(=O)OC)CCCCN23)cc1OC (stereo partly specified)	i	15%	u	35µM*
COc1ccc(OC)c(NC(=O)COCc2cc(-c3ccco3)on2)c1	i	x	i	10%
COC(=O)c1cn(CCOc2ccccc2OC)c2ccccc12	i	15%	i	u
CCN(Cc1ccccc1)C(=O)Cn1c(=O)n(-c2ccc(C)c(C)c2)c(=O)c2c(C)c(C)sc21	i	x	u	3%
COC(=O)CCn1c(C)cc(C(=O)COc2ccccc2C(N)=O)c1C	i	6%	i	-12%
CCCCCCSc1nsc(NC(C)=O)n1	i	2%	i	u
COc1ccc(-c2csc(Nc3ccc(C)cn3)n2)cc1	i	-32%	i	13µM*
CC(=O)c1ccc(N2CCC(c3cc(-c4ccc(Cl)cc4)n[nH]3)CC2)c([N+](=O)[O-])c1	i	4%	i	16µM*
